Screening results deposited in PubChem by National Center for Advancing Translational Sciences (NCATS).
B2AR arrestin: qHTS assay of beta-arrestin-biased ligands of beta2-adrenergic receptor | Beta-2 adrenergic receptor (Homo sapiens), P07550 | beta-arrestin recruitment to beta2AR, cell-based reporter | Potency, µM (doses to about 46.1 µM), inactives show at the highest dose activation, usual class: activators | 330,000 compounds, 0.02% hits | AID 492947, 2010; active = well fitted curve in the direction sought with a large enough effect; inconclusive = small, poorly fitted or top-dose-only effect, or another doubt; inactive = no such curve, though single readings can be large; an effect the other way counts as inactive or inconclusive;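 also: potency is read from the fitted curve at half-maximal effect; 0% = DMSO controls and full agonism = EC100 isoproterenol or metaproterenol; nearly all actives have a fitted effect of over 65% in size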
MmCpn inh: Inhibitors of TCP-1 ring complex (TRiC) of Methanococcus maripaludis (MmCpn): qHTS. Chaperonin Mm-Cpn (Methanococcus maripaludis). purified Mm-Cpn ATPase, ADP Transcreener TR-FRET. Potency, µM (titrated, usually from 76.9 µM), inactives show at the top dose activity, negative = inhibition, hits mostly inhibitors. 330,000 compounds, 0.031% hits. AID 504842, 2011; active = well fitted curve in the direction sought with a large enough effect; inconclusive = small, poorly fitted or top-dose-only effect, or another doubt; inactive = no such curve, though single readings can be large; an effect the other way counts as inactive or inconclusive; also: potency is read from the fitted curve at half-maximal effect; % is scaled to controls: 0 for no effect and ±100 for the full control effect; nearly all actives have a fitted effect of over 80% in size
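25 nM Mm-CPN + cpd, 10 min 37°C; + 10 uM ATP, 30 min 37°C; buffer 30 mM Tris pH 7.4, 100 mM KCl, 5 mM MgCl2, 1 mM DTT; Transcreener ADP HTRF detection 30 min RT.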
Rango dissoc inh: qHTS Assay for Inhibitors of RanGTP induced Rango (Ran-regulated importin-beta cargo) - Importin beta complex dissociation; 340,000 compounds, 0.071% hits; Snurportin-1 (Homo sapiens) + GTP-binding nuclear protein Ran (Homo sapiens) + Importin …; Biochemical FRET Rango-importin beta, RanGTP-induced dissociation; Potency, µM (titrated, usually from 46.1 µM), inactives show at the highest dose activity change, negative = inhibition; also: potency is read from the fitted curve at half-maximal effect; % of control where 0% means no effect; nearly all actives have a fitted effect of over 45% in size
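Rango (0.1 uM)–importin beta (0.25 uM) complex; RanGTP-RCC1 trigger; 45 min RT; CFP/YFP FRET read.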
Rango-impB inh: qHTS Assay for Inhibitors of Rango (Ran-regulated importin-beta cargo) - Importin beta complex formation | Potency, µM (titrated, usually from 92.2 µM), without a hit: at the top dose inhibition of complex formation | Importin subunit beta-1 (Homo sapiens), Q14974 | Rango CFP/YFP FRET sensor + importin beta, 45 min | 340,000 compounds, 0.031% hits | AID 540263, 2011;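 also: potency is read from the fitted curve at half-maximal effect; 0% = DMSO wells and 100% = buffer wells lacking importin beta; nearly all actives have a fitted effect of over 15% in size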
Target sequence (Q14974 whole entry, looked up): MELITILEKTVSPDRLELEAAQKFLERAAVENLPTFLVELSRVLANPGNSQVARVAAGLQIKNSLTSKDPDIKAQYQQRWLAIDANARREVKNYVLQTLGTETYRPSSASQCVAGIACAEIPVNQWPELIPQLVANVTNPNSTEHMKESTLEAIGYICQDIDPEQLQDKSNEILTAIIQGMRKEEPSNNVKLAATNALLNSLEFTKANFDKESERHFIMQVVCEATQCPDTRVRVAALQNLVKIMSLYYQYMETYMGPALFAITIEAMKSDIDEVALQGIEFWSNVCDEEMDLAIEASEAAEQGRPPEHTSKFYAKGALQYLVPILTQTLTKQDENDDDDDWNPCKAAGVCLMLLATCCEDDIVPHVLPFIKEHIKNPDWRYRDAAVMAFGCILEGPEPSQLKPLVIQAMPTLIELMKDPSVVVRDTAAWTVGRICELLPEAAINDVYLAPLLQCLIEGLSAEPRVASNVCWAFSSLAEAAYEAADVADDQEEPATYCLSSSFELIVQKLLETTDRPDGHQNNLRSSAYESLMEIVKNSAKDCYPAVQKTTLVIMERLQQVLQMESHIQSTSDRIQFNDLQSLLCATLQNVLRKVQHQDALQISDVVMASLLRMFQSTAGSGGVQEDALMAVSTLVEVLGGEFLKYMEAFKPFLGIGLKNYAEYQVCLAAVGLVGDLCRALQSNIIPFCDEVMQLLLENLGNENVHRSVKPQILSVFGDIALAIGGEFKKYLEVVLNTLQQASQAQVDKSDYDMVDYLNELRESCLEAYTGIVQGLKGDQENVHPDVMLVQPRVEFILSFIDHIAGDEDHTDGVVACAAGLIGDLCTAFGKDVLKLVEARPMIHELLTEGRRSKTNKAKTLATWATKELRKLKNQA
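FRET biosensor (snurportin 1 IBB flanked by EYFP and cerulean), 50 nM, with compound 5 min, then 0.125 microM importin beta in PBS, 1 mM DTT, 0.02% Tween-20, 0.1% BSA. CFP/YFP ratio read after 45 min at room temperature; pre-read flags interference.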
CCT modulator: High-Throughput Screening for Modulators of Cytosolic Chaperonin Activity. purified chaperonin ATPase assay, HTRF ADP detection, 30 min. activity change, % (test concentration not listed), hits read low. 360,000 compounds, 0.3% hits. AID 651819, 2012; in the data active = activity change below about -30%; also: % is scaled to controls: 0 for no effect and ±100 for the full control effect
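TRiC at 40 or 20 nM final (batch-dependent) in 30 mM Tris pH 7.4, 100 mM KCl, 5 mM MgCl2, 1 mM DTT, with compound at single 76 uM and 10 uM ATP, 30 min at 37 deg C. ADP detected by HTRF Transcreener, 665/615 ratio.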
* hit, by the source's call; ? = inconclusive; . = not tested or not shown; [ ] = dose if it differs, or a comment. Hits are enriched below; roughly 0.43% of the tested compounds scored in any of these assays. Unless noted, calls follow the shape of the full dose curve.

SMILES	B2AR arrestin	MmCpn inh	Rango dissoc inh	Rango-impB inh	CCT modulator
COc1ccc(CC(=O)Nc2nc(C(C)(C)C)cs2)cc1	0%	3%	45%	1%	-67*
C=CCN(C/C(=N\O)c1sc(C(=O)OCC)nc1C)c1cccc(Br)c1	.	.	-10%	-1%	-2
COc1ccc(NC(=O)CSc2nnc(CCC(=O)O)c(=O)n2N)cc1	0%	-2%	14%	1%	-56*
S=c1[nH]nc(-c2ccccn2)n1/N=C/c1cccs1	0%	-1%	-7%	-1%	-32*
CC1(C)O[C@@H]2[C@H](O1)[C@@H](CO)O[C@H]2n1cnc2c(=O)[nH]cnc21	0%	-3%	-1%	-2%	-49*
NC(=O)c1ccc(NC(=O)CSc2nnc(-c3cccnc3)n2Cc2ccco2)cc1	0%	4%	?	?	-73*
CNC(=O)c1ccc(-c2nc(-c3ccccc3)cs2)cc1	0%	1%	18%	0%	-45*
CN(Cc1c(F)cccc1Cl)C(=O)c1ccc2ccccc2n1	0%	1%	1%	0%	2
Cc1ccc(OCCCc2c(C)n[nH]c2C)cc1	0%	-3%	-4%	?	-60*
CCOc1cc(/C=C2\SC(=NC)N(C)C2=O)c(Br)cc1OC(C)=O	-1%	1%	?	?	0
CC(C)CC(NC(=O)CC12CC3CC(CC(C3)C1)C2)C(=O)NC1=NCCS1 (centres undefined)	-1%	0%	0%	?	-98*
CC1=C/C(=N\NC(=S)NCc2ccccc2)CC1	7.1µM*	-3%	-2%	0%	-2
O=C(Nc1cc(Cl)ccc1F)C1=COCCO1	0%	-2%	2%	0%	2
S=C1NCN(Cc2ccccc2)CN1	0%	2%	0%	-1%	1
CC(C)OC(=O)Nc1ccc(Oc2c(F)c(F)c(F)c(F)c2F)cc1	0%	-1%	-7%	2%	-76*
O=c1ccc(-c2ccc(S(=O)(=O)Nc3cccc(Br)c3)o2)n[nH]1	0%	2%	17%	-1%	-1
CC(OC(=O)C1=COCCO1)C(=O)NC1CCCC(C)C1C (centres undefined)	.	.	.	.	2
COc1ccc2sc(-c3ccccc3OC)c(-c3ccc(O)cc3)c2c1	-1%	-28%	-2%	1%	-1
Cc1cc(-c2nnc(CCC(=O)NCc3cccc(C(F)(F)F)c3)o2)no1	0%	-2%	5%	6%	-3
O=C(N[C@H]1C/C=C\C[C@@H](CC(=O)N(CCO)Cc2ccccc2)C(=O)NC[C@H](c2ccccc2)OC1=O)OCC1c2ccccc2-c2ccccc21	0%	-1%	35%	2%	1
OC(c1ccc(F)cc1)c1nc(-c2ccoc2)cs1 (centres undefined)	.	.	.	.	1
CC1CCC(NC(=O)C2(C)CCC(=O)N2Cc2cccnc2)CC1 (centres undefined)	0%	-1%	-4%	0%	-36*
CCOC(=O)N1CCN(C(=O)C(CC(C)C)NC(=O)C2CCCCC2)CC1 (centres undefined)	0%	1%	-15%	0%	-1
COc1ccc2sc(-c3ccc(S(C)(=O)=O)cc3)c(-c3ccc(SC)cc3)c2c1	0%	20µM*	-12%	3%	-1
CCOc1cc(/C=C2\SC(=NC)N(C)C2=O)cc(Cl)c1OC(C)=O	0%	3%	4.6µM*[inhibitor]	?	-1
SMILES	B2AR arrestin	MmCpn inh	Rango dissoc inh	Rango-impB inh	CCT modulator
COc1cccc(C=Nc2cc(C)cc(C)c2)c1O	0%	0%	0%	0%	1
Cc1ccc(S(=O)(=O)CC(C)N2CCOCC2)c(S(=O)(=O)CC(C)N2CCOCC2)c1 (centres undefined)	0%	-2%	-1%	-2%	-41*
COC(=O)CN1C(=O)[C@H]2[C@@H](C3CC3)N3C(=O)CN(Cc4ccccn4)C(=O)[C@@]3(Cc3ccccc3)[C@H]2C1=O	-1%	2%	-7%	1%	-40*
O=C(Nc1nc2ccccc2[nH]1)c1ccc(F)c(S(=O)(=O)N2CCOCC2)c1	-1%	2%	1%	1%	-44*
COCC(C)NC(=O)c1ccc2c(c1)S(=O)(=O)c1ccccc1C2=O (centres undefined)	0%	1%	-13%	-3%	-5
COc1ccccc1C(=O)Oc1ccc2ccc(=O)oc2c1	0%	-2%	?	?	-1
COc1ccc(CCNS(=O)(=O)CCNC(=O)c2ccc(OC)cc2)cc1	0%	1%	-13%	4%	0
CC1CCC(NC(=O)C2CCN(c3nc4ccccc4s3)CC2)CC1 (centres undefined)	-1%	0%	4%	2%	-36*
CCOC(=O)c1c(C)nc2c(c(SC)nn2-c2ccccc2)c1N	-1%	-13%	9%	-1%	-5
CC(=C/c1ccccc1)/C=N/Nc1nc(N2CCOCC2)nc(N2CCOCC2)n1	0%	-1%	0%	-1%	-49*
C/C(=N\NC(=S)NCc1ccccc1)c1ccccc1	3%	-1%	-7%	5%	-1
C=CCOc1ccc(C(=O)/C=C2/C(=O)Nc3ccccc32)cc1	-1%	-2%	19%	-2%	-45*
O=C(C1CCC(CNc2nc(=S)[nH]c3ccccc23)CC1)N1CCN(c2ccc(F)cc2)CC1 (centres undefined)	0%	-6%	4%	0%	-36*
COC(=O)c1cc(S(=O)(=O)Nc2nn(C)c3cccc(F)c23)oc1C	-1%	0%	8%	4%	-1
COc1ccc(/C=C/C(=O)Nc2ccccc2C(=O)O)cc1	0%	0%	-1%	2%	-36*
Oc1ccc(COC2CCN(Cc3ccccc3)C2)c2cccnc12 (centres undefined)	14%	2%	.	.	.
COc1ccc(OC)c(NC(=O)CSc2nnc(C)n2Cc2ccccc2)c1	0%	0%	-5%	-1%	-49*
CCc1c(C2(O)CCCCC2)[nH]c2ccc(C#N)cc12	.	.	-12%	-3%	-1
COc1ccc(-n2nc(C(=O)NCC(=O)NC(C)C)c3ccccc3c2=O)c(OC)c1	1%	2%	3%	0%	-3
COc1ccc(CCNC(=O)C2CCN(S(=O)(=O)c3cccc4cccnc34)CC2)cc1OC	1%	-2%	-19%	1%	-46*
C[C@@H](CN=[N+]=[N-])CN1CC[C@H](C(C)(C)C)CCC1=O	-1%	0%	2%	-1%	-3
